# Bioassay records from PubChem BioAssay.
# HT1080NT lethal = qHTS for induction of synthetic lethality in tumor cells producing 2HG: qHTS for the HT-1080-NT fibrosarcoma cell line | HT-1080-NT fibrosarcoma viability, CellTiter-Glo ATP luminescence, 48 h | Potency, µM (series often up to 46.1 µM), for inactives: top-dose activity, negative = less viability, actives largely listed as cytotoxic | 1.6% of 360,000 active | AID 686970, 2013;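 note: NT is the 2HG producing partner of a matched IDH1 knockdown line; potency is the fitted concentration of half-maximal effect; 0% = DMSO-treated cells and -100% = media-only wells without cells; nearly all actives have a fitted effect of over 55% in size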
#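 Fibrosarcoma NT cells, 750 per well in 5% FBS RPMI, were exposed to compound for 48 hours. Viability: CellTiter-Glo luminescence.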
# HT1080 IDH1KD tx = qHTS for induction of synthetic lethality in tumor cells producing 2HG: qHTS for the HT-1080-IDH1KD cell line; HT-1080 IDH1 knockdown viability, ATP luminescence, 48 h; Potency, µM (titrated, usually from 46.1 µM), inactives show at the highest dose activity, negative = toxicity, actives largely listed as cytotoxic; 2% of 360,000 active;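 note: potency is the fitted concentration of half-maximal effect; 0% = DMSO wells and -100% = cell-free medium wells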
#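 After a 2 h attachment period, IDH1KD HT-1080 cells took pin-transferred compound for 48 h at 37 °C; ATP-based luminescence after 10 min room-temperature reagent incubation reported viability.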
# IL1B secr inh = qHTS for Inhibitors of Inflammasome Signaling: IL-1-beta AlphaLISA Primary Screen. THP-1 LPS/ATP IL-1B secretion, AlphaLISA, 16 h; active compounds read low. activity change, % at 57.5 µM. 4.7% of 360,000 active. AID 743279, 2014; in the data active = activity change below about -50%; inconclusive = mostly about -30% to -49%
#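 THP-1 cells pretreated 1 hr with compounds (up to 57.5 uM final), then stimulated with LPS (250 ng/mL final) plus ATP (1.25 mM final); secreted IL-1B measured by AlphaLISA after 16 hr, decreased signal indicating inhibition.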
# ELG1 repair inh = qHTS screen for small molecules that inhibit ELG1-dependent DNA repair in human embryonic kidney (HEK293T) cells expressing luciferase-tagged ELG1. HEK293T ELG1-luciferase reporter, luminescence, 16 h; DNA damage induced by 5-fluorouridine. AID 504467, 2011. 2.3% of 330,000 active. Potency, µM (top dose mostly 46.1 µM), without a hit: top-dose activity change, negative = inhibition, most hits filed as inhibitors; note: potency is the fitted concentration of half-maximal effect; nearly all actives have a fitted effect of over 55% in size
#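 Luminescence from the luciferase reporter, measured 30 min after ONE-Glo reagent at room temperature, was the read-out. Beforehand, 2,000 cells per well were exposed for 16 hr at 37 °C to 5-fluorouridine together with compound or vehicle.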
# DT40 TDP1 no CPT = qHTS for Inhibitors of human tyrosyl-DNA phosphodiesterase 1 (TDP1): qHTS in cells in absence of CPT. DT40 Tdp1-/- hTDP1 cells, no CPT, ATP luminescence, 48 h. Potency, µM (top dose mostly 46.2 µM), without a hit: at the highest dose activity change, negative = growth inhibition, actives largely listed as inhibitors. 15% of 420,000 active; note: potency is the fitted concentration of half-maximal effect; nearly all actives have a fitted effect of over 55% in size
#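 Chicken DT40 Tdp1-/- cells stably complemented with human TDP1 were seeded at 400 cells/well with DMSO in place of 20 nM camptothecin. After compound pinning, cells grew at least 48 hr at 37 °C; viability read by CellTiter-Glo luminescence.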
# DT40 TDP1 CPT = qHTS for Inhibitors of human tyrosyl-DNA phosphodiesterase 1 (TDP1): qHTS in cells in presence of CPT. chicken DT40 Tdp1-/-;hTDP1 cells + 20 nM CPT, ATP luminescence, 48 h. Potency, µM (titrated, usually from 46.2 µM), inactives show at the top dose activity change, negative = growth inhibition, usual class: inhibitors. 12% of 420,000 active; note: potency is the fitted concentration of half-maximal effect; nearly all actives have a fitted effect of over 55% in size
#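 Cell growth measured by CellTiter-Glo luminescence after a minimum 48 h, 37 C compound exposure with 20 nM CPT in Tdp1-knockout DT40 cells stably expressing hTDP1, seeded 400/well; qHTS titration format.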
# Starred values were filed as active, the others as inactive; i = inactive; u = inconclusive; x = no result given; [ ] = dose if it differs, or a comment. Sampled rows, rich in hits. Any-hit rate of the full collection: about 19%. Unless noted, calls come from the whole dose curve; as a rule, active = well fitted curve in the direction sought with a large enough effect; inconclusive = small, poorly fitted or top-dose-only effect, or another doubt; inactive = no such curve, though single readings can be large; an effect the other way counts as inactive or inconclusive. Unless noted, % is set by controls: 0 for no effect and ±100 for the full control effect.
SMILES,HT1080NT lethal,HT1080 IDH1KD tx,IL1B secr inh,ELG1 repair inh,DT40 TDP1 no CPT,DT40 TDP1 CPT
CCOc1cccc(C2C=C(c3ccc4c(c3)OCO4)NC(c3ccc(F)cc3)N2)c1O (stereo unspecified),x,x,x,x,13µM*,14µM*
CCOc1ccc(/C=C2\CCC(C3CCCC3)C2=O)cc1OC (stereo unspecified),15%,0%,-16,u,u,u
Cn1c(=O)c2c(nc(N/N=C/c3cccnc3)n2Cc2ccccc2)n(C)c1=O,-5%,-2%,30,u,26µM*,12µM*
CCc1ccc(NC(=O)CC2C(=O)N(c3ccc(C)cc3)C(=O)N2C2CC2)cc1 (stereo unspecified),15%,-2%,-9,-4%,-17%,-22%
Cc1ccc(S(=O)(=O)c2nc(-c3ccco3)oc2SCc2ccc(F)cc2)cc1,x,x,x,x,u,21µM*
Nc1ccn([C@@H]2O[C@H](CNCc3ccc(N4CCNCC4)cc3)[C@@H](O)[C@H]2O)c(=O)n1,16%,-13%,11,x,-6%,-5%
CC(C)CNC(=O)C1(C)CCCCCN1C(=O)c1cc(C#N)cs1 (stereo unspecified),3%,1%,-17,x,14%,2%
O=C(CCS(=O)(=O)c1cccs1)Nc1ccc(C(=O)Nc2ccccc2F)cc1,x,x,x,x,-11%,u
CCC(C)C(NC(=O)c1ccccc1)C(=O)Nc1ccc(S(=O)(=O)Nc2cc(C)nc(C)n2)cc1 (stereo unspecified),2%,1%,-4,17%,8%,-11%
Cc1c(C(=O)O)sc2nc(CSc3ncc(C(F)(F)F)cc3Cl)[nH]c(=O)c12,15%,10%,11,9%,6%,10%
Cc1cc(C)c(Cn2cnc(-c3ccc([N+](=O)[O-])cc3)c2)c(C)c1,-22%,u,-64*,-29%,15µM*,13µM*
COc1cccc(Nc2nc(-c3sc(NC(=O)c4ccco4)nc3C)cs2)c1,-15%,-11%,-18,u,23µM*,u
Cc1ccccc1OCC(=O)NCC(C)(C)N1CCOCC1,9%,5%,37,3%,-13%,1%
COc1ccc(N(C(=O)c2ccccc2)S(=O)(=O)c2cccs2)cc1,16µM*,u,8,u,21µM*,u
O=C(Nc1ccc(OCC(=O)N2CCOCC2)cc1)c1ccccc1Cl,-2%,1%,-2,u,1%,-11%
COc1ccc(OC)c(NS(=O)(=O)c2ccc(Br)s2)c1,x,x,x,u,18µM*,16µM*
Cc1ccc(NC(=O)/C=C/c2cccs2)c([N+](=O)[O-])c1,u,-22%,-17,u,23µM*,13µM*
N#C/C(=C\c1ccc[nH]1)C(=O)NC1CC1,0%,u,-5,-1%,-9%,2%
Cc1ccc2nc(NC(=O)C3CCN(c4ncnc5sc(C)c(C)c45)CC3)sc2c1,-5%,-2%,6,0%,u,13µM*
O=C(Nc1cc(N2CCCCC2)ncn1)c1ccccc1,-13%,-28%,17,u,u,-30%
C[C@H](CO)N1C[C@H](C)[C@@H](CN(C)C(=O)Nc2ccc(C(F)(F)F)cc2)Oc2ccc(NS(=O)(=O)c3ccccc3)cc2C1=O,-14%,-24%,-12,-1%,u,3.7µM*
CN(C(=O)c1ccc(S(=O)(=O)c2cccc(Cl)c2)c([N+](=O)[O-])c1)C1CCCCC1,u,u,-106*,u,5.2µM*,3.7µM*
CC(C)NC(=O)c1onc(CSc2cccc(Cl)c2)c1C(=O)O,-4%,-15%,26,7%,-17%,-1%
COc1ccc2c(=O)c3c(=O)n(CCc4ccccc4)c(C)nc3oc2c1,11%,13%,x,x,-20%,12%
Cn1nccc1-c1coc2c(C(=O)NCC3CCOCC3)cccc12,0%,13%,65,x,23µM*,u
SMILES,HT1080NT lethal,HT1080 IDH1KD tx,IL1B secr inh,ELG1 repair inh,DT40 TDP1 no CPT,DT40 TDP1 CPT
O=C(NCc1ccco1)C(c1cccs1)N(C(=O)C1COc2ccccc2O1)c1cccc(O)c1 (stereo unspecified),-18%,-19%,-7,13µM*,13µM*,23µM*
COc1ccc(/C=C2\CCCCC2=O)cc1,19%,-1%,-4,x,-23%,9%
Cc1nn(C)c(C)c1NC(=O)CCCSc1nc(-c2ccco2)cc(C(F)(F)F)n1,-3%,-11%,u,26µM*,u,u
C=C(C)Cn1c(Sc2nc3ccccc3[nH]2)nc2c1c(=O)[nH]c(=O)n2C,-1%,3%,-14,26µM*,-5%,-22%
Cc1ccc(C(=O)NCC(=O)N2CCC(Cc3ccccc3)CC2)cc1,0%,-23%,-69*,0%,u,-15%
Cn1c(SCC2CCCO2)nnc1C1CCN(Cc2ccc(-c3cccc(Cl)c3)o2)CC1 (stereo unspecified),x,x,x,x,u,0%[9.04 µM]
